Assay outcomes (PubChem)
In the library only some 9.3% were active in any assay of this set; here they are far more common.
SMN2 splice enh: increases expression of the SMN2 splice variant. 2.8% of 210,000 active. HEK293 SMN2-luciferase splicing reporter, luminescence, 30-36 h. Potency, µM (doses to about 46.1 µM), inactives show at the top dose activity change, positive = activation, hits mostly activators. AID 1458; further: % of control where 0% means no effect; nearly all actives have a fitted effect of over 55% in size
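qHTS luciferase splicing reporter: luminescence rises when SMN2 exon 7 is included in transfected HEK293 cells. Compound exposure lasted 30-36 h at 37C, with 4.5 mM final sodium butyrate as control, followed by a ONE-Glo read.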
Rab9 prom act: activators of Rab9 promoter. Huh7 Rab9 promoter-luciferase reporter, luminescence, 24 h. AID 485297. 2.8% of 320,000 active. Potency, µM (highest dose often 9.22 µM), for inactives: at the top dose activation, negative = inhibition, most hits filed as activators; further: % of control where 0% means no effect; nearly all actives have a fitted effect of over 60% in size
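Cell-based reporter: Huh7 stable for Rab9 promoter-driven luciferase, plated in reduced-serum medium with 10% FBS at 1500 cells/well, compound-treated 24 h at 37 °C, luminescence read after 10 min reagent.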
FLuc counter: inhibits or activates purified firefly luciferase, miR-21 counter-screen; P08659; purified FLuc, Km substrates, luminescence inhibition; Potency, µM (top dose mostly 57.5 µM), without a hit: at the top dose activity change, negative = inhibition, usual class: inhibitors; 6.9% of 360,000 active;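 further: plate controls were vehicle for no effect and reference inhibitor for full effect; nearly all actives have a fitted effect of over 55% in size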
Target sequence (P08659 whole entry, looked up): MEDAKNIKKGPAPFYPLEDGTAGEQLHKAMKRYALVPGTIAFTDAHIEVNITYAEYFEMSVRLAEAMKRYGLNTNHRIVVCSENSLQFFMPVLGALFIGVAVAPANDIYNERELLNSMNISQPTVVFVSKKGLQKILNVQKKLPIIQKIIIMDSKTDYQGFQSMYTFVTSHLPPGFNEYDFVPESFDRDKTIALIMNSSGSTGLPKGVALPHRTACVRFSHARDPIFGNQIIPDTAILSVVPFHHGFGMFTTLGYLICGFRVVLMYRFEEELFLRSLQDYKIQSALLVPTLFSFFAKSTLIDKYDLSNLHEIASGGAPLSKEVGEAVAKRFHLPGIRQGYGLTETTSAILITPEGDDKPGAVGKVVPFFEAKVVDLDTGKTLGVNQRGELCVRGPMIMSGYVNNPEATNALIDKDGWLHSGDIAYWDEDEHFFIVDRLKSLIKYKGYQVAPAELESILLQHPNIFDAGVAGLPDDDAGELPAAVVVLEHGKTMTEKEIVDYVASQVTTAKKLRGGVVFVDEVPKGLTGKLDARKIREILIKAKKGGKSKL
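Purified P. pyralis luciferase (10nM final) with 10uM D-luciferin and 10uM ATP (Km levels) in 50mM Tris acetate pH 7.5, 10mM Mg acetate, 0.01% Tween-20, 0.05% BSA; qHTS 6-point titration, ~60 µM downward; luminescence read.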
ELG1 repair inh: blocks ELG1-dependent DNA repair in HEK293T cells; HEK293T ELG1-luciferase reporter, luminescence, 16 h; DNA damage induced by 5-fluorouridine; Potency, µM (highest dose often 46.1 µM), for the others: top-dose activity change, negative = inhibition, hits mostly inhibitors; 2.3% of 330,000 active; further: on the % scale 0 is the no-effect control and ±100 the full control effect; nearly all actives have a fitted effect of over 55% in size
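5-Fluorouridine DNA damage + compound/DMSO, 2,000 cells/well, 16 h, 37 °C/5% CO2. ONE-Glo, 30 min RT, luminescence. Readout = decrease in reporter signal.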
NPC1 promoter act: NPC1 promoter activation; 2.4% of 320,000 active; Huh7 NPC1 promoter luciferase reporter, 24 h; Potency, µM (highest dose often 9.22 µM), without a hit: at the top dose activation, usual class: activators; AID 485313; further: % of control where 0% means no effect; nearly all actives have a fitted effect of over 60% in size
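Cells: Huh7 expressing luciferase under the NPC1 promoter, 1500/well. Seeded 2 h, compound added, incubated 24 h at 37 °C. Luciferase reagent, 10 min ambient, then luminescence.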
ELG1 genotox: genotoxicity induction in ELG1-luciferase HEK293T cells | HEK293T ELG1-luciferase reporter, luminescence, 16 h | Potency, µM (top dose mostly 46 µM), for inactives: at the highest dose activity change, positive = activation, hits mostly activators | 1.3% of 330,000 active | AID 504466; further: % of control where 0% means no effect; nearly all actives have a fitted effect of over 60% in size
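Screening used a luciferase reporter fused to human ELG1 in HEK293T cells. Luminescence was read on a CCD plate imager after 16 hr exposure and 30 min ONE-Glo incubation.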
Numbers without * were called inactive; ? = inconclusive; nt = no result shown; [ ] = dose if it differs, or a comment. The call rests on the fitted dose curve; in most records, active means well fitted curve in the direction sought with a large enough effect; inconclusive means small, poorly fitted or top-dose-only effect, or another doubt; inactive means no such curve, though single readings can be large; an effect the other way counts as inactive or inconclusive. Potency means the concentration at half of the fitted maximal effect.

SMILES | SMN2 splice enh | Rab9 prom act | FLuc counter | ELG1 repair inh | NPC1 promoter act | ELG1 genotox
Cc1c(CC(=O)NCC(=O)O)c(=O)oc2cc3oc4c(c3cc12)CCCC4 | nt | -1.9%[1.84 µM] | 15.1µM* | 10.2% | -9.9% | -1.0%
O=C(COc1ccccc1)Nc1ccccc1C(=O)OCc1cc(=O)n2nc(C3CC3)sc2n1 | nt | nt | 21.3µM* | nt | nt | nt
CC(NC(=O)COc1ccc(N(C)S(=O)(=O)c2ccccc2)cc1)c1ccccc1 (stereo unspecified) | -29.0% | -2.6% | 3.9% | -20.7% | -5.4% | -6.5%
CCOc1ccccc1C(=O)NCc1nc2cccnc2n1Cc1ccc(C)cc1 | nt | nt | -7.7% | nt | nt | nt
Cc1ccc2nc(-c3c[nH]c4ccccc34)c(Nc3ccccc3)n2c1 | 11.2µM* | nt | -10.7% | nt | nt | nt
CC1CC(C)CN(CC(=O)NNC(=O)COc2ccc(Cl)cc2)C1 (stereo unspecified) | nt | -1.9% | 2.8% | 7.4% | -0.1% | -0.2%
COCCN1C(=S)N[C@@H](c2ccccc2)C(C(=O)OC)=C1C | nt | -9.9% | -2.6% | nt | -0.2% | nt
c1ccc(-c2csc3ncnc(NCCN4CCOCC4)c23)cc1 | nt | -17.7% | -0.8% | 16.4µM* | -5.1% | -23.0%
CC(=O)c1sc(N/N=C\c2cccc(Br)c2)nc1C | ? | 17.6% | 10.7µM* | ? | -2.7% | 5.9%
O=C(/C=C/c1ccco1)N(c1ccccn1)c1ccccn1 | 12.3% | 1.6% | -9.8% | 28.3% | -0.1% | -0.2%
COc1cccc(N2C(=NC(=O)C3CCCCC3)SC3CS(=O)(=O)CC32)c1 (stereo unspecified) | nt | 6.1% | -0.5% | 5.5% | -5.0% | 6.2%
Cc1c(NC(=O)c2cc3c(s2)-c2ccccc2OC3)cccc1[N+](=O)[O-] | nt | -9.0% | -5.5% | 23.1µM* | -0.1% | -10.1%
CCOC(=O)c1c(NC(=O)c2cc(=O)c3ccc(C)cc3o2)sc(C)c1C | 5.0% | nt | -2.9% | nt | nt | nt
CC(=O)c1cc(-c2ccc(F)cc2)n(CCC(=O)NCc2ccccc2C)c1C | -4.1% | nt | 0.4% | nt | nt | nt
C=CCNc1nnc(-c2ccncc2)s1 | -5.3% | 15.9% | -1.2% | -6.1% | 0.3% | -1.3%
FC(F)(F)c1ccccc1NC1=NCCC1 | 1.6% | 0.2% | 0.8% | 10.3% | -4.8% | -0.5%
O=C(N/N=C/c1ccc[nH]1)c1ccncc1 | -24.2% | 1.0% | 6.7% | 16.7% | 0.5% | -16.4%
CCC(C)(C)C(=O)O[C@@H]1C[C@H](C)C=C2C=C[C@H](C)[C@@H](CC[C@H]3C[C@@H](O)CC(=O)O3)[C@H]21 | -15.6%[20.6 µM] | nt | nt | nt | nt | nt
Cc1nn(-c2nc3ccccc3[nH]2)c(N)c1-c1ccccc1 | 2µM* | 0.631µM* | 1.9µM* | ? | 1.58µM* | ?
COC(=O)c1ccc(CNC(=O)/C=C/c2cc([N+](=O)[O-])ccc2OC(F)F)cc1 | 0.2% | -1.9% | 0.0% | 10.3µM* | -1.0% | -0.9%
Cc1ccc(C(=O)NCC(=O)OCC(=O)c2ccc3c(c2)OCCO3)cc1C | -5.6% | 7.8% | 21.3µM* | ? | 7.4% | 11.6%
Cc1ccccc1N1CCN(S(=O)(=O)c2nnc(NC(=O)c3ccc(C(C)C)cc3)s2)CC1 | nt | nt | 23.9µM* | nt | nt | nt
CN(Cc1nc(Cc2ccccc2F)no1)[C@@H]1CS(=O)(=O)C[C@H]1O | nt | -4.6% | -3.4% | 13.3% | -3.1% | 0.0%
Cc1ccc(CN2CCN(C(=O)CCC(=O)Nc3nnc(C(C)C)s3)CC2)c(C)c1 | nt | 0.3% | 4.6% | 2.5% | 0.6% | -0.3%
CC(C)(C)c1ccc(C(=O)NC(CC(=O)O)c2ccc(OC3CCCC3)cc2)cc1 (stereo unspecified) | nt | -5.9% | 19µM* | -0.2% | -5.6% | -0.1%
SMILES | SMN2 splice enh | Rab9 prom act | FLuc counter | ELG1 repair inh | NPC1 promoter act | ELG1 genotox
COC(=O)c1ccc(COC(=O)c2ccc(N(C)C)cc2)cc1 | 7.08µM* | 21.1% | -15.0% | 24.5% | ? | 0.0%
COc1ccc(CNc2nccs2)cc1OC | nt | -3.9% | 10.4% | 0.9% | 0.4% | 0.5%
O=C(CNC(=O)c1ccc2c(c1)OCCO2)N/N=C/c1ccc(O)cc1O | 6.6% | 1.6% | -14.5% | -10.3% | -1.7% | 1.1%
Cc1c(C(=O)Oc2ccc(-c3cnc4ccccc4n3)cc2)cccc1[N+](=O)[O-] | 24.2% | ? | ? | ? | ? | ?
COc1nc(C)ccc1-c1noc(-c2cccs2)n1 | nt | 0.501µM* | 1.51µM* | ? | 0.562µM* | ?
O=c1c(/C=C(\O)c2ccc(F)cc2)nc2ccccc2n1-c1ccccc1 | 1.5% | ? | ? | 17.7% | 19.1% | ?
O=C1CNC(=S)N1c1nc(-c2ccccc2)cs1 | 11.2µM* | 2.82µM* | 2.69µM* | ? | 2.82µM* | ?
Cc1cccc(CCNS(=O)(=O)c2ccc3c(c2)NC(=O)CS3)c1 | nt | -4.4% | -1.8% | 14.1% | -4.5% | 0.9%
COc1cccc([C@@H]2Oc3ccc(OC)cc3C(=O)[C@H]2OC(=O)NCc2ccc3c(c2)OCO3)c1 | 13.2% | ? | 6.01µM* | ? | -2.4% | ?
Cc1ccnc(NC(=O)c2ccc3c(c2)NC(=O)C(C)S3)c1 (stereo unspecified) | nt | 0.631µM* | 1.9µM* | ? | 0.708µM* | ?
CCOc1ccc(CNC(=O)c2cc3oc4ccccc4c3n2C)cc1 | 25.1µM* | -1.3% | -6.3% | ? | 6.8% | -9.1%
COc1ccc2nc(N(Cc3cccnc3)C(=O)c3ccco3)sc2c1 | nt | nt | 16.9µM* | nt | nt | nt
Cc1[nH]c2ccccc2c1/C=N/n1cnnc1 | -5.2% | -1.7% | 0.0% | ? | 1.5% | 2.1%
COc1ccc(C(=O)COC(=O)c2ccc3c(c2)OCCO3)c(OC)c1 | nt | 23.1% | 12µM* | ? | -2.1% | 13.9%
COc1ccc(-c2ccc(SCC(=O)NC3CCCCC3)nn2)cc1 | nt | 2.24µM* | 1.69µM* | ? | ? | ?
CCOc1ccccc1NC(=O)Nc1nnc(N2CCCCCC2)s1 | nt | nt | 15.1µM* | nt | nt | nt
CCCN=C1N(C)C[C@@H]2[C@@H]3C(=O)N(Cc4ccccc4)C(=O)[C@@H]3[C@](CC)(C(=O)OC)N12 | nt | nt | nt | 9.6% | nt | 0.8%
O=C(NC(=S)/C(=C1\CCCCCN1)[N+](=O)[O-])c1ccccc1 | nt | nt | nt | ? | nt | 0.231µM*
O=C(NCc1cccnc1)Nc1cccc(Cl)c1Cl | nt | 9.0% | -14.1% | ? | 8.1% | 10.9%
O=C(NCC(c1ccco1)N1CCCCC1)c1cc2c(s1)CCCC2 (stereo unspecified) | nt | -5.0% | -16.1% | -7.0% | 0.2% | -1.1%
COc1ccc(CNC(=O)c2csc(Cc3ccccc3)n2)cc1 | ? | 18.8% | 19µM* | ? | 3.6% | 7.3%
O=C(NCc1ccco1)c1ccccc1 | nt | -0.1% | 0.4% | -6.9% | -0.5% | -5.1%
